Results as given in PubChem BioAssay (EPA / NIEHS).
Records with an inconclusive call do not appear. Activity calls are given as the source filed them. The calls were made as follows, unless noted: active = hit-call score of the fitted dose curve at least 0.9, where 1 is the maximum; inactive = score below 0.9.

Key:
[1] = molecular target: Estrogen-related receptor gamma (Homo sapiens) (UniProt P62508); assay: ATG_ERRg_TRANS: Attagene TRANS-FACTORIAL HepG2 Assay for human Estrogen-Related Receptor gamma (ERRg) (AID 2282977; active = hit-call score of the fitted dose curve at least 0.9, where 1 is the maximum;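 also: hits increase reporter signal over DMSO so potencies reflect activators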); settings: HepG2 Attagene TRANS reporter, ERRg transactivation
Method in brief: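 HepG2 cells transiently transfected with multiplexed GAL4-UAS reporter units and chimeric NR-Gal4 constructs were exposed to test chemicals for 24 h. Reporter mRNA was measured by RT-PCR, 6-FAM primer extension, HpaI digestion and capillary electrophoresis; gain-of-signal versus DMSO.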

[2] = molecular target: Oxysterols receptor LXR-alpha (Homo sapiens) (UniProt Q13133); assay: ATG_LXRa_TRANS: Attagene TRANS-FACTORIAL HepG2 Assay for human Liver X Receptor alpha (LXRa) (AID 2282980; active = hit-call score of the fitted dose curve at least 0.9, where 1 is the maximum); settings: HepG2 Attagene TRANS reporter, LXRa transactivation
Method in brief: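 Chemical-induced reporter mRNA measured by RT-PCR with fluorescent labelling and capillary electrophoresis after 24 h dosing of transiently transfected HepG2 cells expressing exogenous NR-Gal4 chimeras; increases scored against DMSO baseline.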

[3] = molecular target: Transcriptional activator Myb (Homo sapiens) (UniProt P10242); assay: ATG_Myb_CIS: Attagene CIS-FACTORIAL HepG2 Assay for human Myeloblastosis (Myb) Proto-Oncogene Transcription Factor (AID 2282986); settings: HepG2 Attagene CIS-FACTORIAL Myb reporter transcription; actives raise or lower the signal
Method in brief: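 Steps: transfect HepG2 with cis-regulated reporter units; dose with chemical for 24 h; isolate RNA, reverse-transcribe, PCR-amplify and FAM-label reporter sequences; digest with HpaI; resolve by capillary electrophoresis. Activity fitted in both directions relative to DMSO.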

[4] = molecular target: Nuclear respiratory factor 1 (Homo sapiens) (UniProt Q16656); assay: ATG_NRF1_CIS: Attagene CIS-FACTORIAL HepG2 Assay for human Nuclear Respiratory Factor 1 (NRF1) Orphan Gene (AID 2282987); settings: HepG2 NRF1 cis-element reporter, Attagene multiplex; actives raise or lower the signal
Method in brief: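 Fluorescence intensity of labelled reporter cDNA fragments, resolved by capillary electrophoresis, served as readout for NRF1 cis-element activity. Transiently transfected HepG2 cells were dosed for 24 hours; activity in either direction was fitted against DMSO negative control.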

[5] = ATG_NFI_CIS: Attagene CIS-FACTORIAL HepG2 Assay for human Nuclear Factor I (NFI) (AID 2282989); settings: HepG2 cis-regulatory reporter, NFI response element transcription; actives raise or lower the signal
Method in brief: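 HepG2 cells transiently transfected with cis-element-driven multiplexed reporter transcription units, dosed for 24 h. Reporter mRNA quantified by RT-PCR, fluorescent labelling, HpaI digestion and capillary electrophoresis; bidirectional fit versus DMSO baseline.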

[6] = molecular target: Myc proto-oncogene protein (Homo sapiens) (UniProt P01106); assay: ATG_Myc_CIS: Attagene CIS-FACTORIAL HepG2 Assay for human Myelocytomatosis (Myc) Proto-Oncogene Transcription Factor (AID 2282990); settings: HepG2, Attagene cis-reporter transcription factor activity; actives raise or lower the signal
Method in brief: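 HepG2 cells transiently transfected with multiple cis-promoter-driven reporter transcription units, so endogenous TF activity is read. After 24 h compound exposure, reporter mRNA was quantified by RT-PCR, 6-FAM labelling, HpaI digestion and capillary electrophoresis; bidirectional fit versus DMSO.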

[7] = ATG_NF_kB_CIS: Attagene CIS-FACTORIAL HepG2 Assay for human Nuclear Factor Kappa B (NF-kB) (AID 2282991); settings: HepG2 Attagene cis-factorial NF-kB reporter mRNA; actives raise or lower the signal
Method in brief: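 Endogenous transcription factor activity in HepG2 was captured via cis-regulated reporter constructs; after 24 h dosing, reporter mRNA was reverse-transcribed, amplified, fluorescently labelled and sized by capillary electrophoresis, with activity fitted bidirectionally relative to DMSO.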

[8] = ATG_NRF2_ARE_CIS: Attagene CIS-FACTORIAL HepG2 Assay for human Nuclear Factor Erythroid 2 Related Factor 2 (NFR2) response to Antioxidant Response Elements (ARE) (AID 2282992); settings: HepG2 Attagene ARE/NRF2 reporter, transcription factor activity; actives raise or lower the signal;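 as to AC50: reporter mRNA level measured by RT-PCR and capillary electrophoresis fluorescence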
Method in brief: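 HepG2 cells transiently transfected with multiplexed cis-element reporter constructs, 24 h after chemical dosing; reporter mRNA quantified by RT-PCR, fluorescent primer extension, HpaI digestion and capillary electrophoresis. Bidirectional fit relative to DMSO.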

[9] = ATG_Oct_MLP_CIS: Attagene CIS-FACTORIAL HepG2 Assay for human Octamer-Binding Transcription Factor (Oct) (AID 2282993); settings: HepG2 Attagene cis-factorial Oct reporter, mRNA; actives raise or lower the signal
Method in brief: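 HepG2 cells transiently transfected with cis-promoter-driven multiplexed reporter transcription units, dosed for 24 h. Reporter mRNA quantified by RT-PCR, fluorescent labelling, HpaI digestion and capillary electrophoresis; bidirectional fits versus DMSO baseline.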

[10] = molecular target: Cellular tumor antigen p53 (Homo sapiens) (UniProt P04637); assay: ATG_p53_CIS: Attagene CIS-FACTORIAL HepG2 Assay for human p53 Transcription Factor (AID 2282994); settings: HepG2 p53 cis-element reporter, Attagene mRNA; actives raise or lower the signal
Method in brief: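 HepG2 cells transiently transfected with cis-regulated multiple reporter transcription units, dosed 24 h. Reporter mRNA measured by RT-PCR, 6-FAM primer extension, HpaI digestion and capillary electrophoresis; bidirectional fit relative to DMSO.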

[11] = molecular target: Glucocorticoid receptor (Homo sapiens) (UniProt P04150); assay: ATG_GR_TRANS: Attagene TRANS-FACTORIAL HepG2 Assay for human Glucocorticoid Receptor (GR) (AID 2282978; active = hit-call score of the fitted dose curve at least 0.9, where 1 is the maximum;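 also: activators score as hits since higher reporter transcript over DMSO is fitted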); settings: HepG2 Attagene TRANS GR reporter, mRNA transcription
Method in brief: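 In this trans-factorial format, exogenous NR-GAL4 chimeric proteins in transfected HepG2 cells regulate GAL4-UAS reporter transcription. After 24 h treatment, reporter mRNA induction relative to DMSO is read by RT-PCR and capillary electrophoresis.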

[12] = ATG_M_06_TRANS: Attagene TRANS-FACTORIAL HepG2 Assay for M06 Transcription Factor (Internal Marker) (AID 2282983; active = hit-call score of the fitted dose curve at least 0.9, where 1 is the maximum;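 also: reporter transcript level by RT-PCR then capillary electrophoresis fluorescence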); settings: HepG2 Attagene TRANS M06 internal marker reporter
Method in brief: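 Cells: HepG2, transient multi-reporter transfection. Exposure: 24 h. Detection: RT-PCR, 6-FAM labelling, HpaI digestion (2 h, 37 °C), capillary electrophoresis. Baseline: DMSO.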

[13] = ATG_M_32_TRANS: Attagene TRANS-FACTORIAL HepG2 Assay for M32 Transcription Factor (Internal Marker) (AID 2282984; active = hit-call score of the fitted dose curve at least 0.9, where 1 is the maximum;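 also: transcript level of a background control reporter unit measured by RT-PCR and capillary electrophoresis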); settings: HepG2 Attagene TRANS M32 internal marker reporter
Method in brief: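 HepG2 cells transiently transfected with multiple GAL4-UAS reporter transcription units, dosed for 24 hours; reporter mRNA quantified by RT-PCR, 6-FAM primer extension, HpaI digestion and capillary electrophoresis. Gain-of-signal fitted versus DMSO baseline; internal background-control marker.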

[14] = molecular target: Bile acid receptor (Homo sapiens) (UniProt Q96RI1); assay: ATG_FXR_TRANS: Attagene TRANS-FACTORIAL HepG2 Assay for Farnesoid X Receptor (FXR) (AID 2282979; active = hit-call score of the fitted dose curve at least 0.9, where 1 is the maximum;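 also: hits raise reporter mRNA above DMSO so AC50 marks FXR activation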); settings: HepG2 Attagene TRANS FXR-GAL4 reporter transcription
Method in brief: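 Reporter transcripts from transfected HepG2 cells were measured 24 h after dosing, using RT-PCR with capillary electrophoresis of 6-FAM-labelled fragments. The read-out reflects activity of exogenous FXR-Gal4 chimera on GAL4-UAS units, with induction relative to DMSO.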

[15] = molecular target: Oxysterols receptor LXR-beta (Homo sapiens) (UniProt P55055); assay: ATG_LXRb_TRANS: Attagene TRANS-FACTORIAL HepG2 Assay for human Liver X Receptor beta (LXRb) (AID 2282981; active = hit-call score of the fitted dose curve at least 0.9, where 1 is the maximum); settings: HepG2 Attagene TRANS GAL4-LXRb reporter, mRNA
Method in brief: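 HepG2 cells transiently transfected with multiple reporter transcription units carrying chimeric NR-Gal4 proteins acting on GAL4-UAS reporters; compound exposure 24 h. Reporter mRNA quantified by RT-PCR, 6-FAM labelling, HpaI digestion and capillary electrophoresis; gain of signal versus DMSO.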

[16] = molecular target: Hepatocyte nuclear factor 4-alpha (Homo sapiens) (UniProt P41235); assay: ATG_HNF4a_TRANS: Attagene TRANS-FACTORIAL HepG2 Assay for human Hepatocyte Nuclear Factor 4 alpha (HNF4a) (AID 2282982; active = hit-call score of the fitted dose curve at least 0.9, where 1 is the maximum); settings: HepG2 HNF4a transactivation reporter, mRNA readout
Method in brief: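 HepG2 cells transiently transfected with multiplexed GAL4-UAS reporter units responsive to chimeric NR-GAL4 proteins; compound exposure 24 h. Reporter mRNA quantified by RT-PCR, 6-FAM labelling, HpaI digestion and capillary electrophoresis; gain of signal versus DMSO baseline.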

[17] = BSK_3C_uPAR: BioMAP Diversity Plus: 3C Assay for Urokinase-type plasminogen activator receptor (uPAR) Biomarker Activity (AID 2282998); settings: BioMAP 3C HUVEC, uPAR biomarker ELISA; actives raise or lower the signal
Method in brief: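 Human umbilical vein endothelial primary cells were exposed to test chemical for 24 h. Cell-surface uPAR was then quantified by ELISA, and responses were fitted bidirectionally against DMSO as negative control and baseline.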

[18] = BSK_3C_VCAM1: BioMAP Diversity Plus: 3C Assay for Vascular cell adhesion molecule 1 (VCAM1) Biomarker Activity (AID 2282999); settings: BioMAP 3C HUVEC, VCAM1 ELISA, cytokine-stimulated; actives raise or lower the signal
Method in brief: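 Human umbilical vein endothelial cells were dosed with compound for 24 h, after which cell-surface VCAM-1 was quantified by ELISA. Bidirectional curve fitting used DMSO as negative control and activity baseline.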

Measured: AC50

Sequence of Transcriptional activator Myb (Homo sapiens) (P10242 whole entry, looked up): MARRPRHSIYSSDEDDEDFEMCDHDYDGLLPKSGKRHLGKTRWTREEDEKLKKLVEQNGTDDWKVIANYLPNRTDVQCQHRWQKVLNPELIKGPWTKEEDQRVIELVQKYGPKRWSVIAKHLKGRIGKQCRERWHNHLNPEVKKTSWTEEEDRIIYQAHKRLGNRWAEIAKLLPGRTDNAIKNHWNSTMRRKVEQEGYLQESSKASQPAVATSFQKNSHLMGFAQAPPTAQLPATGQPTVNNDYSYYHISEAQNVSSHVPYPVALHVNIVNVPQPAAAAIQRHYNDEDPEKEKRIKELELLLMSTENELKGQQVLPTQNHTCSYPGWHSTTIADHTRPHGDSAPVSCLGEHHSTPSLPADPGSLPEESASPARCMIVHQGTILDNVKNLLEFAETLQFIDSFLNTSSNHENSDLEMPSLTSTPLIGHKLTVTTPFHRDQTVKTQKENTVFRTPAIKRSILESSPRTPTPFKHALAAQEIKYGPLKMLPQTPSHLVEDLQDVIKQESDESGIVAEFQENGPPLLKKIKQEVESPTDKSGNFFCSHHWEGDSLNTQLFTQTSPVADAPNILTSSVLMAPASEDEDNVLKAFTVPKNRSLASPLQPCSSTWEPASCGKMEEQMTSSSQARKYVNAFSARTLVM
Sequence of Cellular tumor antigen p53 (Homo sapiens) (P04637 whole entry, looked up): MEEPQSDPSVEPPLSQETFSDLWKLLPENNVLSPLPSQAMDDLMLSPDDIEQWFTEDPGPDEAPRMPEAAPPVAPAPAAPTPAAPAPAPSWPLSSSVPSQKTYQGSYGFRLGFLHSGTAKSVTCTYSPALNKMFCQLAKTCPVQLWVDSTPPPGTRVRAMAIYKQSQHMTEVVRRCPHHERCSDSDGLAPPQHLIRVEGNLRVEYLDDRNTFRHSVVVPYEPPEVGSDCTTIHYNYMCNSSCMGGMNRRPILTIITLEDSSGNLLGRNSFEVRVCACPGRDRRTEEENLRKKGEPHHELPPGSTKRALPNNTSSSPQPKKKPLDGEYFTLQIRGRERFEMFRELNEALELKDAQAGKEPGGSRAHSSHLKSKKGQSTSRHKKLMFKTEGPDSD
Sequence of Hepatocyte nuclear factor 4-alpha (Homo sapiens) (P41235 whole entry, looked up, the tested form may be a part): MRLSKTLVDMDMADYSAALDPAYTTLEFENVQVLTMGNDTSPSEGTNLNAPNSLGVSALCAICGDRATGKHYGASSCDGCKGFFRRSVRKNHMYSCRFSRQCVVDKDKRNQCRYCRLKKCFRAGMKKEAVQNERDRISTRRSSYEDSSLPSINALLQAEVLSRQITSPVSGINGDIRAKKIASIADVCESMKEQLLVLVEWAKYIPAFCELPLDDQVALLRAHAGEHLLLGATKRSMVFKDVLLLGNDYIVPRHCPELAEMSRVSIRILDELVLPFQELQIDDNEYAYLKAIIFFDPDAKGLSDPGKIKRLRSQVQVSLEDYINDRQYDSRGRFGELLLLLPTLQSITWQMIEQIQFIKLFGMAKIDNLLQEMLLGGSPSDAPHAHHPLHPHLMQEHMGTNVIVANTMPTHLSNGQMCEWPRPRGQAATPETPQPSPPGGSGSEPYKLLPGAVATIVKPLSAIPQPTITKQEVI
Sequence of Oxysterols receptor LXR-alpha (Homo sapiens) (Q13133 whole entry, looked up, the tested form may be a part): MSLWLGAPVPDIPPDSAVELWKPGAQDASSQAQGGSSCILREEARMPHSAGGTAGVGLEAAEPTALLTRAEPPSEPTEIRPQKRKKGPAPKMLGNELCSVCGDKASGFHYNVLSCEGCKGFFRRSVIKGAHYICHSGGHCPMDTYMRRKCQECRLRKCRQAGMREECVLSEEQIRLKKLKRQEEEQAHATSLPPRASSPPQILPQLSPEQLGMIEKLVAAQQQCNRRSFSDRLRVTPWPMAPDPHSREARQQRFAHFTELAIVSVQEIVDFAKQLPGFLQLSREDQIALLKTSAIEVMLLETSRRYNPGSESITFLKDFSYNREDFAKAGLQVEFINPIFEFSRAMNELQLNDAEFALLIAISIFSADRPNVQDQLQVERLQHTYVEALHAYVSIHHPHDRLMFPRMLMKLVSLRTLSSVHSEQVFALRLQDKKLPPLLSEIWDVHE
Sequence of Myc proto-oncogene protein (Homo sapiens) (P01106 whole entry, looked up): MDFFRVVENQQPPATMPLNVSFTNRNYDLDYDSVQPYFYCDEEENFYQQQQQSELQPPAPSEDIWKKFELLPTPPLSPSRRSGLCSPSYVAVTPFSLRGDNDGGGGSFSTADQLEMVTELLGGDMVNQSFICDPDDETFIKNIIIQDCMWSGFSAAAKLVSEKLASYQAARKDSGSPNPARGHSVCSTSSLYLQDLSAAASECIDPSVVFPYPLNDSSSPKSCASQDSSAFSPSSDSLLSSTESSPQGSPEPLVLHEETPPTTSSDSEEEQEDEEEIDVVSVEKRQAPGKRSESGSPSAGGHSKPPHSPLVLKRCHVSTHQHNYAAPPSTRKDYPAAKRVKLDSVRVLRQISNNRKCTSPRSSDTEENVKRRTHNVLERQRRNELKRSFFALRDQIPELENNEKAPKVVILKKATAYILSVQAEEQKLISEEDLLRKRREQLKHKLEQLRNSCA
Sequence of Oxysterols receptor LXR-beta (Homo sapiens) (P55055 whole entry, looked up, the tested form may be a part): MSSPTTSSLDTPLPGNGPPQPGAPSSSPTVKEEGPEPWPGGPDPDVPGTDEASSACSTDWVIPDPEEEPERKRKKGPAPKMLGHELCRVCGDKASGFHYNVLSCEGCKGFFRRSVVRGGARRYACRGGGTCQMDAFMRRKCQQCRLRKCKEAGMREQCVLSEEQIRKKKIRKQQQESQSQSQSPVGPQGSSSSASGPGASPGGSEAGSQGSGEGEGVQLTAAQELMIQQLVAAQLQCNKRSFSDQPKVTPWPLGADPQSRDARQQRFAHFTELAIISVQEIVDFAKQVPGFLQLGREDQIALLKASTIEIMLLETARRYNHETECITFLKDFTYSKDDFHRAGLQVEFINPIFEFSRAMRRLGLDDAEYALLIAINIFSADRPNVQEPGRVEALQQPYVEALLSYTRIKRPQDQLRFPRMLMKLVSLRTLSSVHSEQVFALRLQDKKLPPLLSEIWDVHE
Sequence of Nuclear respiratory factor 1 (Homo sapiens) (Q16656 whole entry, looked up, the tested form may be a part): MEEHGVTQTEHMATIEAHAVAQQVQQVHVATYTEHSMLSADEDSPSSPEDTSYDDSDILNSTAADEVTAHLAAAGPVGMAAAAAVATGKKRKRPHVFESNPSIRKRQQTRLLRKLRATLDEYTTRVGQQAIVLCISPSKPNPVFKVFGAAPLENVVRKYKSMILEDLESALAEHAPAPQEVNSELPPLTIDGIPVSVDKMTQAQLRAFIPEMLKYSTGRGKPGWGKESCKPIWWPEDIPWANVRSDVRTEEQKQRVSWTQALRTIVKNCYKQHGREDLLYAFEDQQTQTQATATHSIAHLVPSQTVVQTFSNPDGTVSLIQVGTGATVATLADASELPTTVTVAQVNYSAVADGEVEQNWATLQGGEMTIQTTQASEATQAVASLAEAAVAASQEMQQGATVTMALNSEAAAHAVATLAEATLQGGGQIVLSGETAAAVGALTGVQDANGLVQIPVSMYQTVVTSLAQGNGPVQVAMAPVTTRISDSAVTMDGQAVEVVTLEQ
Sequence of Glucocorticoid receptor (Homo sapiens) (P04150 whole entry, looked up, the tested form may be a part): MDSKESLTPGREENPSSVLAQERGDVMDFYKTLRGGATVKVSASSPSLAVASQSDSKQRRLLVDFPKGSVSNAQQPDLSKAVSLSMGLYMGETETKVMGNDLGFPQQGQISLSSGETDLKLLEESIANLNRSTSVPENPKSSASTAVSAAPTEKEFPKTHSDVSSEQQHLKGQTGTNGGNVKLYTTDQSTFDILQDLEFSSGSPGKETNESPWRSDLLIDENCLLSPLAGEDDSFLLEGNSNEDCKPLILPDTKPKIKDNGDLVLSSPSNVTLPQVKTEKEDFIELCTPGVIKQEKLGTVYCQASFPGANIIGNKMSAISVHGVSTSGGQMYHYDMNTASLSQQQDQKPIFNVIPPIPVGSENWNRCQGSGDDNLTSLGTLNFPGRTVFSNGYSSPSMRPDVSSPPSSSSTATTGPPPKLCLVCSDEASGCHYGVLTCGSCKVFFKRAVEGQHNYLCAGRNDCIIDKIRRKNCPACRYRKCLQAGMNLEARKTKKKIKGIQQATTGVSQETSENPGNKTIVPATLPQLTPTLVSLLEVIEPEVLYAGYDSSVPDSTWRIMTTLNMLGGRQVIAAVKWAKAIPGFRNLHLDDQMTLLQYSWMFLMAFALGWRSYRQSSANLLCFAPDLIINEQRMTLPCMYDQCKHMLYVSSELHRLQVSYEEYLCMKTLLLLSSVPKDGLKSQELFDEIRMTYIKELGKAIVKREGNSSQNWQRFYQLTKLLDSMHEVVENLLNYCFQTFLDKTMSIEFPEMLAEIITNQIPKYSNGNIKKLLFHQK
Sequence of Estrogen-related receptor gamma (Homo sapiens) (P62508 whole entry, looked up, the tested form may be a part): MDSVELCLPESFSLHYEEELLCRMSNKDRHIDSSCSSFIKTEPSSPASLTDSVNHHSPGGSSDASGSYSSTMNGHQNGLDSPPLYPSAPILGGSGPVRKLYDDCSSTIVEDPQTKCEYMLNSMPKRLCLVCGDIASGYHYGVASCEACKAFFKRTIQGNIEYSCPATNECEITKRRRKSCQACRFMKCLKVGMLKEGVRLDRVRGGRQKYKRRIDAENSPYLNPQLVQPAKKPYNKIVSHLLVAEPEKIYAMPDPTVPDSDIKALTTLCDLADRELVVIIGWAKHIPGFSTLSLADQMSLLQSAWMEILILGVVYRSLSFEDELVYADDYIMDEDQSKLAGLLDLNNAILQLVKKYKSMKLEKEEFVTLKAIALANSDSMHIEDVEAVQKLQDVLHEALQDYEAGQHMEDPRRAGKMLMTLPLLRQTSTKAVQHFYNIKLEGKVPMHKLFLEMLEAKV

Cc1cc(N)n(-c2ccccc2)n1
inactive: [1] | [2] | [3] | [4] | [5] | [6] | [7] | [8] | [9] | [10]

CCCCC(CC)COCCO (configuration not stated)
inactive: [1] | [11] | [2] | [12] | [13] | [3] | [4] | [5] | [6] | [7] | [8] | [9] | [10]

CC(=O)N(C)C
inactive: [1] | [11] | [3] | [6] | [9] | [10]

CCCCCCCCOS(=O)(=O)O
inactive: [1] | [11] | [14] | [12] | [13] | [4] | [5] | [6] | [7] | [8] | [9] | [10]

CCCCCCCCCO
inactive: [1] | [11] | [14] | [15] | [13] | [6] | [9] | [10]

COC(=O)C(C)Oc1ccc(Oc2ncc(C(F)(F)F)cc2Cl)cc1 (configuration not stated)
active: [4] 137 µM
inactive: [1] | [2] | [15] | [16] | [12] | [13] | [3] | [5] | [6] | [8] | [9] | [10]

CCOc1ccc(NC(C)=O)cc1
inactive: [1] | [11] | [16] | [13] | [3] | [4] | [5] | [6] | [8] | [9] | [10]

Cc1cc(O)c(C)c(C)c1O
active: [7] 50.7 µM | [8] 18.8 µM
inactive: [1] | [2] | [12] | [13] | [3] | [4] | [5] | [6] | [9] | [10]

Cc1cccc(C)c1
inactive: [1] | [11] | [2] | [3] | [4] | [5] | [6] | [8] | [9]

C=CC(=O)OCC(CO)(COC(=O)C=C)COC(=O)C=C
active: [3] 180 µM | [17] 0.443 µM | [18] 0.0478 µM
inactive: [1] | [15] | [16] | [12] | [4] | [5] | [6] | [8] | [9]

CCCCC1CCCCC(=O)O1 (configuration not stated)
inactive: [1] | [11] | [15] | [3] | [4] | [5] | [6] | [7] | [8] | [9] | [10]

C=COCC1CCC(COC=C)CC1 (configuration not stated)
active: [8] 179 µM
inactive: [1] | [11] | [2] | [13] | [4] | [5] | [6] | [9] | [10]
